From PubChem BioAssay (NCATS) come the findings set out here.

Results filed as inconclusive are left out. Activity calls are given as the source filed them. Calls follow the shape of the dose curve; as a rule, active = well fitted inhibition curve with a large enough effect; inconclusive = small, poorly fitted or top-dose-only effect; inactive = flat fitted curve, though single readings scatter.

Holding throughout (assay): qHTS profiling for inhibitors of Plasmodium falciparum proliferation (AID 504749); also: nearly all actives have a fitted effect of over 60% in size
Holding throughout (conditions): P. falciparum in erythrocytes, SYBR Green DNA, 72 h; series mostly up to 28.7 µM
(In general: Quantitative high-throughput screening tests each substance at several concentrations.)

The test system of one assay is CP238. The gist of the method: (§1)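 In a 72 h erythrocytic culture (37 C, humidified, 5% CO2) at 2.5% hematocrit and 0.3% starting parasitemia, compounds were tested; SYBR Green I in detergent lysis buffer stained parasite DNA overnight.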
For another assay, the system named is CP247. The procedure, abridged:
as §1

A further assay relates to CP250. The gist of the method: as §1
Another assay deals with CP252. The procedure, abridged:
as §1

For another assay, the system named is CP256. The procedure, abridged: as §1
The next assay relates to CP260. The procedure, abridged:
as §1

In a further assay the test system is CP262. The gist of the method: as §1
The test system of the next assay is CP265. The gist of the method:
as §1

The subject of a further assay is CP266. The gist of the method: as §1
The next assay has as its system CP268. The procedure, abridged:
as §1

In a further assay the test system is CP269. The procedure, abridged: as §1
Another assay has as its system CP286. The procedure, abridged:
as §1

Another assay has as its system CP291. The gist of the method: as §1
A further assay concerns CP297. The procedure, abridged:
as §1

The subject of another assay is CP305. The gist of the method: as §1
The next assay relates to CP315. The procedure, abridged: as §1
A further assay deals with CP325. The procedure, abridged:
as §1

Another assay has as its system CP329. The procedure, abridged:
as §1

The subject of the next assay is CP335. The gist of the method:
as §1

The test system of the next assay is DIV14. The procedure, abridged: as §1
Potency is read from the fitted curve at half-maximal effect.

Take `CN1c2cc(O)c(N=NC(N)=O)cc2CC1S(=O)(=O)O` (configuration not stated): the Potency result with CP238, in the assay on CP247, in the assay with CP250, in the assay with CP252, in the assay on CP256 and in the assay with CP260 was “inactive” throughout. The Potency entry in the assay on CP262, with CP265, in the assay on CP266, in the assay on CP268, in the assay on CP269 and with CP286 was “inactive” in each case. The Potency entry in the assay on CP291, in the assay with CP297, with CP305, in the assay on CP315, with CP325 and in the assay on CP329 was “inactive” in each case. Further, the Potency entry in the assay on CP335 and in the assay on DIV14 was “inactive” in each case.

As for `Nc1ccc(S(=O)(=O)Nc2ncccn2)cc1`, the Potency result in the assay with CP238, in the assay with CP247, in the assay with CP250, with CP252, with CP256 and in the assay on CP260 was “inactive” in each case. Also, the Potency entry in the assay on CP262, in the assay on CP265, with CP266, in the assay with CP268, in the assay with CP269 and with CP286 was “inactive” throughout. Moreover, the Potency result in the assay on CP291, in the assay on CP297, with CP305, in the assay with CP325, in the assay on CP329 and in the assay on CP335 was “inactive” each time. Further, the Potency entry in the assay with DIV14 is “inactive”.

Take `COC(=O)C1=C(C)NC(C)=C(C(=O)OCCN2CCN(C(c3ccccc3)c3ccccc3)CC2)C1c1cccc([N+](=O)[O-])c1` (configuration not stated): the Potency with CP238 is 2.51 µM (active); in the assay on CP247 it was 3.98 µM (active); in the assay on CP250, 4.47 µM (active); with CP252 it was 2.82 µM (active); with CP256, 3.55 µM (active); in the assay with CP260, 2.51 µM (active). Moreover, the Potency was 4.78 µM (active) with CP262; 6.75 µM (active) with CP266; 4.78 µM (active) with CP268; 4.26 µM (active) in the assay on CP269; 2.51 µM (active) with CP286; 4.78 µM (active) in the assay with CP291. Also, the Potency in the assay on CP297 was 4.26 µM (active); with CP305, 5.36 µM (active); in the assay on CP315, 4.78 µM (active); in the assay on CP325, 3.79 µM (active); in the assay with CP329, 4.78 µM (active); with CP335, 1.69 µM (active). The Potency in the assay on DIV14 is 3.79 µM (active).

Regarding `Nc1ccn([C@@H]2O[C@H](CO)[C@H](O)C2(F)F)c(=O)n1`, the Potency in the assay with CP238 is 3.98 µM (active); with CP247, 1.41 µM (active); in the assay with CP250, 5.01 µM (active); in the assay on CP252 it was 3.55 µM (active); in the assay on CP256 it was 1.58 µM (active); with CP260 it was 3.98 µM (active). Also, the Potency in the assay with CP262 was 2.69 µM (active); in the assay on CP265, 3.98 µM (active); in the assay on CP266, 4.78 µM (active); in the assay with CP268, 6.01 µM (active); with CP269, 4.78 µM (active); in the assay with CP286, 3.98 µM (active). For the same compound, the Potency was 4.26 µM (active) with CP291; 6.75 µM (active) in the assay with CP297; 5.36 µM (active) in the assay on CP305; 8.49 µM (active) with CP315; 2.39 µM (active) with CP325; 5.36 µM (active) with CP329. The results for the Potency with CP335 and in the assay with DIV14 were 2.39 µM (active) and 0.849 µM (active), respectively.

As to `CCC1=C[C@@H]2CN(C1)Cc1c([nH]c3ccccc13)[C@@](C(=O)OC)(c1cc3c(cc1OC)N(C)[C@@H]1[C@@](O)(C(=O)OC)[C@H](OC(C)=O)[C@]4(CC)C=CCN5CC[C@]31[C@@H]54)C2`, the Potency in the assay with CP238 was 2.82 µM (active); with CP247, 3.55 µM (active); in the assay with CP250 it was 3.98 µM (active); with CP252, 2.82 µM (active); in the assay on CP256 it was 2 µM (active); in the assay on CP260 it was 2.82 µM (active). Moreover, the Potency is 3.01 µM (active) in the assay on CP262; 2 µM (active) with CP265; 4.26 µM (active) in the assay on CP266; 3.38 µM (active) with CP268; 1.9 µM (active) with CP269; 2 µM (active) in the assay on CP286. The Potency in the assay on CP291 is 3.01 µM (active); in the assay on CP297, 3.79 µM (active); in the assay on CP305, 3.01 µM (active); in the assay on CP315, 3.79 µM (active); in the assay with CP325 it was 3.79 µM (active); with CP329, 3.01 µM (active). In addition, the Potency in the assay on CP335 was 1.69 µM (active); in the assay with DIV14 it was 3.79 µM (active).

As to `CC[C@H]1CN2CCc3cc(OC)c(OC)cc3[C@H]2C[C@@H]1C[C@@H]1NCCc2cc(OC)c(OC)cc21`, the Potency was 0.316 µM (active) in the assay with CP238; 0.398 µM (active) in the assay on CP247; 0.316 µM (active) with CP250; 0.562 µM (active) in the assay with CP252; 0.355 µM (active) in the assay on CP256; 0.126 µM (active) in the assay with CP260. Moreover, the Potency with CP262 was 0.757 µM (active); in the assay on CP265 it was 0.447 µM (active); in the assay with CP266, 0.675 µM (active); in the assay on CP268 it was 0.426 µM (active); with CP269 it was 0.301 µM (active); in the assay with CP286, 0.158 µM (active). Moreover, the Potency with CP291 was 0.269 µM (active); with CP297, 0.379 µM (active); with CP305 it was 0.379 µM (active); with CP315, 0.757 µM (active); in the assay with CP325 it was 0.478 µM (active); with CP329 it was 0.379 µM (active). In addition, the Potency in the assay on CP335 and in the assay on DIV14 was 0.379 µM (active) each time.

Consider `C[C@H]1C[C@@H]2[C@@H]([C@@H](O)C[C@@]3(C)[C@H]2CC[C@]3(O)C(=O)CO)[C@@]2(C)C=CC(=O)C=C12`, for which the Potency entry in the assay on CP238, in the assay on CP247, with CP250, in the assay with CP252, in the assay on CP256 and in the assay on CP260 was “inactive” each time. The Potency entry with CP262, in the assay with CP265, in the assay with CP266, in the assay on CP268, in the assay with CP269 and in the assay with CP286 was “inactive” each time. Further, the Potency result in the assay on CP291, in the assay with CP305, in the assay with CP315, in the assay on CP325, in the assay on CP329 and with CP335 was “inactive” throughout. Besides, in the assay on DIV14, the Potency result was “inactive”.
